Laboratory results published in the supplement of paper PMC7411054.

Tests used:
Details in all cases: treatment time: 24 h
HepG2-GM130-SQSTM1 [1] = experiment: lowest phenotypically active concentration; higher = less potent
Method in brief: (§1)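 Live-cell features were measured per well and normalised to solvent control wells after fifteen gene-edited A549, HepG2 and WPMY1 reporter lines had been treated for 24 h at 0.3, 1, 3 or 9 µM in four wells each. A condition was deviating when ≥3 of 4 wells sat beyond the 95th percentile of control Euclidean distances. It was reproducible when the median replicate Pearson correlation exceeded the 95th percentile of non-replicates. Phenotypic activity demanded both.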

WPMY1-ACTB-RAB5A [2] = experiment: as above
Method in brief: as §1

WPMY1-CANX-COX4 [3] = experiment: as above
Method in brief: as §1

WPMY1-GM130-SQSTM1 [4] = experiment: as above
Method in brief: as §1

WPMY1-TP53BP1-CLTA [5] = experiment: as above
Method in brief: as §1

A549-CANX-COX4 = experiment: phenotypically active (imaging signature differs from DMSO and reproducible) at any of 0.3-9 uM (binary (1 = active, 0 = inactive)); higher = active
Method in brief: as §1

A549-TP53BP1-CLTA = experiment: as above
Method in brief: as §1

HepG2-ACTB-RAB5A = experiment: as above
Method in brief: as §1

HepG2-CANX-COX4 = experiment: as above
Method in brief: as §1

HepG2-GM130-SQSTM1 [6] = experiment: as above
Method in brief: as §1

HepG2-TP53BP1-CLTA = experiment: as above
Method in brief: as §1

HepG2-TUBA1B-RELA = experiment: as above
Method in brief: as §1

WPMY1-ACTB-RAB5A [7] = experiment: as above
Method in brief: as §1

WPMY1-CANX-COX4 [8] = experiment: as above
Method in brief: as §1

WPMY1-GM130-SQSTM1 [9] = experiment: as above
Method in brief: as §1

WPMY1-TP53BP1-CLTA [10] = experiment: as above
Method in brief: as §1

WPMY1-TUBA1B-RELA = experiment: as above
Method in brief: as §1

SMILES | lowest phenotypically active concentration (HepG2-GM130-SQSTM1 [1]) | lowest phenotypically active concentration (WPMY1-ACTB-RAB5A [2]) | lowest phenotypically active concentration (WPMY1-CANX-COX4 [3]) | lowest phenotypically active concentration (WPMY1-GM130-SQSTM1 [4]) | lowest phenotypically active concentration (WPMY1-TP53BP1-CLTA [5]) | phenotypically active (A549-CANX-COX4) | phenotypically active (A549-TP53BP1-CLTA) | phenotypically active (HepG2-ACTB-RAB5A) | phenotypically active (HepG2-CANX-COX4) | phenotypically active (HepG2-GM130-SQSTM1 [6]) | phenotypically active (HepG2-TP53BP1-CLTA) | phenotypically active (HepG2-TUBA1B-RELA) | phenotypically active (WPMY1-ACTB-RAB5A [7]) | phenotypically active (WPMY1-CANX-COX4 [8]) | phenotypically active (WPMY1-GM130-SQSTM1 [9]) | phenotypically active (WPMY1-TP53BP1-CLTA [10]) | phenotypically active (WPMY1-TUBA1B-RELA)
Cc1c2oc3c(C)ccc(C(=O)NC4C(=O)NC(C(C)C)C(=O)N5CCCC5C(=O)N(C)CC(=O)N(C)C(C(C)C)C(=O)OC4C)c3nc-2c(C(=O)NC2C(=O)NC(C(C)C)C(=O)N3CCCC3C(=O)N(C)CC(=O)N(C)C(C(C)C)C(=O)OC2C)c(N)c1=O (stereo unspecified) [Actinomycin D] | ≤ 0.3 µM | ≤ 0.3 µM | ≤ 0.3 µM | ≤ 0.3 µM | ≤ 0.3 µM | 1 (active) | 1 (active) | 1 (active) | 1 (active) | 1 (active) | 1 (active) | 1 (active) | 1 (active) | 1 (active) | 1 (active) | 1 (active) | 1 (active)
CN1CCN(C2=Nc3cc(Cl)ccc3Nc3ccccc32)CC1 [clozapine] |  |  |  | 9 µM |  | 0 (inactive) | 0 (inactive) | 0 (inactive) | 0 (inactive) | 0 (inactive) | 0 (inactive) | 0 (inactive) | 0 (inactive) | 0 (inactive) | 1 (active) | 0 (inactive) | 0 (inactive)
CC(C)CCN1c2nc(Nc3cc(F)c(O)c(F)c3)ncc2N(C)C(=O)C1C (stereo unspecified) | 1 µM | 3 µM | 3 µM | ≤ 0.3 µM | ≤ 0.3 µM | 0 (inactive) | 1 (active) | 1 (active) | 1 (active) | 1 (active) | 1 (active) | 1 (active) | 1 (active) | 1 (active) | 1 (active) | 1 (active) | 1 (active)
Cc1ccccc1N1C(=O)c2cc(S(N)(=O)=O)c(Cl)cc2NC1C (stereo unspecified) [metolazone] |  |  |  |  |  | 0 (inactive) | 0 (inactive) | 0 (inactive) | 0 (inactive) | 0 (inactive) | 0 (inactive) | 0 (inactive) | 0 (inactive) | 0 (inactive) | 0 (inactive) | 0 (inactive) | 0 (inactive)
CC(C)NCC(O)COc1cccc2ccccc12 (stereo unspecified) [propranolol] |  |  |  |  |  | 0 (inactive) | 0 (inactive) | 0 (inactive) | 0 (inactive) | 0 (inactive) | 0 (inactive) | 0 (inactive) | 0 (inactive) | 0 (inactive) | 0 (inactive) | 0 (inactive) | 0 (inactive)
C/C(=C/c1ccc(C(=O)O)cc1)c1ccc2c(c1)C(C)(C)CCC2(C)C |  |  | 9 µM | 3 µM | 3 µM | 0 (inactive) | 0 (inactive) | 0 (inactive) | 0 (inactive) | 0 (inactive) | 0 (inactive) | 0 (inactive) | 0 (inactive) | 1 (active) | 1 (active) | 1 (active) | 0 (inactive)
Cc1ccc(S(=O)(=O)/C=C/C#N)cc1 |  |  | 9 µM | 9 µM |  | 0 (inactive) | 0 (inactive) | 0 (inactive) | 0 (inactive) | 0 (inactive) | 0 (inactive) | 0 (inactive) | 0 (inactive) | 1 (active) | 1 (active) | 0 (inactive) | 0 (inactive)
COc1cc2c(NC3CCN(C(C)C)CC3)nc(C3CCCCC3)nc2cc1OCCCN1CCCC1 | 1 µM | 1 µM | 1 µM | ≤ 0.3 µM | 1 µM | 1 (active) | 1 (active) | 1 (active) | 1 (active) | 1 (active) | 1 (active) | 1 (active) | 1 (active) | 1 (active) | 1 (active) | 1 (active) | 1 (active)
CN1C(=O)CC(c2ccccc2)C1=O (stereo unspecified) [phensuximide] |  |  |  |  |  | 0 (inactive) | 0 (inactive) | 0 (inactive) | 0 (inactive) | 0 (inactive) | 0 (inactive) | 0 (inactive) | 0 (inactive) | 0 (inactive) | 0 (inactive) | 0 (inactive) | 0 (inactive)
Cc1nc(NC(=O)N2CCC[C@H]2C(N)=O)sc1-c1csc(C(C)(C)C)n1 | 3 µM |  | 9 µM |  | 3 µM | 0 (inactive) | 1 (active) | 1 (active) | 1 (active) | 1 (active) | 1 (active) | 1 (active) | 0 (inactive) | 1 (active) | 0 (inactive) | 1 (active) | 0 (inactive)
COc1cc2nccc(Oc3ccc(NC(=O)NC4CC4)c(Cl)c3)c2cc1C(N)=O [lenvatinib] |  | 1 µM |  |  |  | 0 (inactive) | 0 (inactive) | 0 (inactive) | 0 (inactive) | 0 (inactive) | 0 (inactive) | 0 (inactive) | 1 (active) | 0 (inactive) | 0 (inactive) | 0 (inactive) | 0 (inactive)
CCCCCCCCCCCCc1ccc(S(=O)(=O)Nc2nncs2)cc1 |  |  |  |  |  | 0 (inactive) | 0 (inactive) | 0 (inactive) | 0 (inactive) | 0 (inactive) | 0 (inactive) | 0 (inactive) | 0 (inactive) | 0 (inactive) | 0 (inactive) | 0 (inactive) | 0 (inactive)
OC(CCN1CCCCC1)(c1ccccc1)C1CCCCC1 (stereo unspecified) [trihexyphenidyl] |  |  |  |  |  | 0 (inactive) | 0 (inactive) | 0 (inactive) | 0 (inactive) | 0 (inactive) | 0 (inactive) | 0 (inactive) | 0 (inactive) | 0 (inactive) | 0 (inactive) | 0 (inactive) | 0 (inactive)
